Assay outcomes from PubChem BioAssay.
Platelet DG rel: inhibitors of platelet dense granule secretion, primary screen, cell-based, MLPCN, human platelets. human platelet-rich plasma, SFLLRN dense granule ATP release, luminescence. inhibition, %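 (compounds screened at 7.5 µM in platelet-rich plasma)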. 300,000 compounds, 0.22% hits;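 active = mean replicate score, as percent of positive control, at or above 50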
ABCB6 inh 2: ABCB6 transporter inhibitors, primary screen, K562-ABCB6 cells, flow cytometry, MLPCN library; ATP-binding cassette sub-family B member 6 (Homo sapiens), Q9NP58; K562-ABCB6 porphyrin accumulation, 1 h; hits give low values; fluorescence ratio to DMSO, % at 10 µM; 360,000 compounds, 0.19% hits;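 active = fluorescence ratio to DMSO below 75%, the collection mean minus 3 SD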;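 also: signal is porphyrin accumulated inside mitochondria; lower ratio means ABCB6 inhibition with less porphyrin fluorescence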
SKN-1 block: suppressors of acrylamide-induced Pgst-4::GFP reporter in worms, primary screen, SKN-1 inhibitor project, whole organism, uHTS, GFP/RFP fluorescence ratio, strain VP596. C. elegans VP596 Pgst-4::GFP/RFP ratio, 24 h. inhibition, % at 21.8 µM. 360,000 compounds, 0.49% hits;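 active = interference check ratio from 0.5 to 1.5 plus GFP to RFP signal ratio inhibition reaching or exceeding a fixed threshold, cut at about 30% in these data, passing the limit was not always enough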
VLA-4 inh: inhibition in human VLA-4 binding assay, primary screen, VLA-4 allosteric modulator project, MLPCN library, flow cytometry, VLA-4 expressing cells | Integrin alpha-4 (Homo sapiens), P13612 | ligand binding flow cytometry | inhibition, % (about 7 µM as worked out from the volumes in the protocol) | 330,000 compounds, 0.2% hits | AID 2557, 2010; in the data active = inhibition above about 50%
Target sequence (P13612 whole entry, looked up): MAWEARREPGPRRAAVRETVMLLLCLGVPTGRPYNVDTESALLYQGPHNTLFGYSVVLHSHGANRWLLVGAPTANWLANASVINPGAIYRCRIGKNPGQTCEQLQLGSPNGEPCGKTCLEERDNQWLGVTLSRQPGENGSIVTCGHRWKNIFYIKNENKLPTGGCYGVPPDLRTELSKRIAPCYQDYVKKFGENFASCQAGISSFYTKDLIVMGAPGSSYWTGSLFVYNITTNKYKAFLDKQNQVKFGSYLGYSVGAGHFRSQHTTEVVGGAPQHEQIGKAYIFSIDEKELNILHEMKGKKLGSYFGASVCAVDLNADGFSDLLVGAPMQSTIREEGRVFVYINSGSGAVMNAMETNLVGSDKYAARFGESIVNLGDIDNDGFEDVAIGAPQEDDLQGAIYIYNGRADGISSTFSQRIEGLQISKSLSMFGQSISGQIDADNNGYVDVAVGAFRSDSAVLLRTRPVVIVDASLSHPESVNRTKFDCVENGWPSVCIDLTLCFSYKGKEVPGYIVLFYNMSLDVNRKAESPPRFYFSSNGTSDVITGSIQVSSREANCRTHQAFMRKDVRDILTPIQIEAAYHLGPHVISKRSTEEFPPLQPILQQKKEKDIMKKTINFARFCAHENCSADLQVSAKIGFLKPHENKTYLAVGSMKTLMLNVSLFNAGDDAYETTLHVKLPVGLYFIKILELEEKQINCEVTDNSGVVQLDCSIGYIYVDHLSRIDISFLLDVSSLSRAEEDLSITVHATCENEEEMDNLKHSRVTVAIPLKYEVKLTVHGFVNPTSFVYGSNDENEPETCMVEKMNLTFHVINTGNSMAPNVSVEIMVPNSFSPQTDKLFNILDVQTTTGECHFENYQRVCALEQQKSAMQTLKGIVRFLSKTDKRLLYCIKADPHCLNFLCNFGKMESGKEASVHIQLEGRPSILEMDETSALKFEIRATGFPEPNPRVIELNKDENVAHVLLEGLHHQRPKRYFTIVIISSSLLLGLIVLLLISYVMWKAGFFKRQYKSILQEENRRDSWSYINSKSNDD
Yeast superoxide: reduction of superoxide in aged yeast, primary screen, HTS | 330,000 compounds, 0.18% hits | superoxide response (% of plate mean), % at 10 µM | AID 2690, 2010 | S. cerevisiae aged cells, superoxide DHE fluorescence; hits give low values;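 active = superoxide response under a set limit, about three screen SD below normal, cut at about 65% in these data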;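 also: yeast aged for seven days with compound at 30 °C before DHE staining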
VLA-4 mod pick: retest of VLA-4 allosteric modulators, confirmation, cell-based, cherry-picked plates, U937, HUTS-21 LIBS antibody | shares compounds with VLA-4 inh | U937 cells, HUTS-21 LIBS mAb binding, flow cytometry; LDV ligand present at threefold Kd | inhibition, % at 6.7 µM | 1,300 compounds, 2% hits; in the data active = inhibition above about 40%
Each line names hits and unclear results; the compound was inactive in the other large screens (follow-up assays come after a bar, where shown). Sampled rows, rich in hits. Any-hit rate of the full collection: about 1.2%.

CCCc1cc(=O)n2[nH]c(-c3ccc(C)cc3)cc2n1	none
COc1ccc(NC(=S)N2CCCC(c3nc4ccc(C)cc4[nH]3)C2)c(OC)c1 (stereo unspecified)	VLA-4 inh 54 | VLA-4 mod pick inactive
Cc1nc(SCC(N)=O)c([N+](=O)[O-])[nH]1	none
Cc1nn(C)c(C)c1CNC(=O)Nc1ccc2c(c1)OCO2	VLA-4 inh 125 | VLA-4 mod pick inactive
COc1cc(/C=N/Nc2ncc(C(F)(F)F)cc2Cl)cc(OC)c1OC	none | VLA-4 mod pick inactive
CC1CC2C3CCC4=CC(=O)C=CC4(C)[C@@]3(Cl)C(O)CC2(C)C1(O)C(=O)CO (stereo partly specified)	none | VLA-4 mod pick inactive
COc1ccc(-c2cncc3nccn23)cc1OC	none (no result: Platelet DG rel, VLA-4 inh, Yeast superoxide)
O=C(NCc1ccccc1)C1CCCN(C(=O)Nc2ccccc2)C1 (stereo unspecified)	VLA-4 inh 75 | VLA-4 mod pick inactive
CC(C)(C)NC(=O)NC(=O)COC(=O)c1ccc(OC(F)(F)F)cc1	none
CC(C)[C@H](NC(=O)N1c2ccccc2NC(=O)[C@@H]1C(C)C)C(=O)N[C@@H](Cc1ccccc1)C(=O)O	VLA-4 inh 64 | VLA-4 mod pick inactive
O=C(CN1CCN(Cc2ccccc2)CC1)N/N=C/C=C/c1ccccc1[N+](=O)[O-]	none | VLA-4 mod pick inactive
COc1cccc2[nH]c3c(=O)n(CCCN4CCOCC4)cnc3c12	none | VLA-4 mod pick inactive
O=C(NC1CCCc2ccccc21)c1ccc(Br)cc1 (stereo unspecified)	none
COc1cc(CNC(=O)c2cc(-c3ccc(F)cc3OC)n[nH]2)cc(OC)c1	none (no result: Platelet DG rel, VLA-4 inh, Yeast superoxide)
CCCCNC(=O)C(Cc1ccccc1)NS(=O)(=O)c1ccc2c(c1)c(=O)n(C)c(=O)n2C (stereo unspecified)	VLA-4 inh 50 (no result: Platelet DG rel) | VLA-4 mod pick inactive
CCOC(=O)[C@]12CCCC=C1N(Cc1cccc3ccccc13)C(=O)[C@H](CC(=O)NCCCCc1ccccc1)C2	none (no result: Platelet DG rel, VLA-4 inh, Yeast superoxide)
CN1C(=O)/C(=N\OC(=O)c2cccc3ccccc23)c2ccccc21	VLA-4 inh 66 | VLA-4 mod pick inactive
O=C1CC(c2ccccc2)=NO1	none (no result: Platelet DG rel, VLA-4 inh, Yeast superoxide)
O=c1c(O)c(-c2ccccc2)oc2cc(O)cc(O)c12	none (no result: Platelet DG rel)
Cc1ccc([N+](=O)[O-])cc1N(CC(=O)N1CCCCC1)S(C)(=O)=O	VLA-4 inh 53 | VLA-4 mod pick inactive
CO[C@@H]1CN(C)C(=O)c2cc(NS(=O)(=O)c3ccc(C)cc3)ccc2OC[C@H](C)N(Cc2nccs2)C[C@H]1C	none (no result: Platelet DG rel, ABCB6 inh 2, VLA-4 inh, Yeast superoxide)
COc1cc(OCc2ccccc2)c(CC(=O)O)c([N+](=O)[O-])c1	none (no result: Platelet DG rel, VLA-4 inh, Yeast superoxide)
CSCCC(C(=O)NC(C)(C)C)n1c(-c2ccc(C)cc2)nc2ccccc21 (stereo unspecified)	none (no result: Platelet DG rel, ABCB6 inh 2, VLA-4 inh, Yeast superoxide)
CN1OC[C@@H]2CN(C(=S)NCCc3ccccc3)[C@H](c3ccc(-n4ccnc4)cc3)C[C@@H]21	none (no result: Platelet DG rel, VLA-4 inh, Yeast superoxide)
C=CCN1c2ccccc2[C@]23C[C@@H](C(=O)OC)N(C(=O)c4ccc(Br)cc4)C2=NC(C(=O)OC)=C(C(=O)OC)[C@H]13	VLA-4 inh 51.2 | VLA-4 mod pick inactive
CCOc1ccc(/C=N/NC(=O)c2ccccc2NC(=O)c2ccc(OC)cc2)cc1	none
Cc1ccc(C)c(S(=O)(=O)Nc2ccc(C(N)=O)cc2)c1	none | VLA-4 mod pick inactive
COCCCN1C(=O)N(c2ccccc2)C(=O)C1CC(=O)Nc1ccccc1 (stereo unspecified)	none
CCc1nn2c(N3CCOCC3)cc(C)nc2c1-c1ccccc1	none | VLA-4 mod pick inactive
